The full list was thinned out, with hits kept by preference.
Dicer inh = human Dicer pre-microRNA cleavage inhibition; AID 1347074; z-score at 25 µM; cat-ELCCA pre-miR-21 Dicer processing, chemiluminescence; hits give high values; 47,000 compounds, 6% hits; Q9UPY3; in the data active means z-score above about 3, passing the limit was not always enough;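 further: higher signal means more uncleaved substrate so more Dicer inhibition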
Target sequence (Q9UPY3 whole entry, looked up): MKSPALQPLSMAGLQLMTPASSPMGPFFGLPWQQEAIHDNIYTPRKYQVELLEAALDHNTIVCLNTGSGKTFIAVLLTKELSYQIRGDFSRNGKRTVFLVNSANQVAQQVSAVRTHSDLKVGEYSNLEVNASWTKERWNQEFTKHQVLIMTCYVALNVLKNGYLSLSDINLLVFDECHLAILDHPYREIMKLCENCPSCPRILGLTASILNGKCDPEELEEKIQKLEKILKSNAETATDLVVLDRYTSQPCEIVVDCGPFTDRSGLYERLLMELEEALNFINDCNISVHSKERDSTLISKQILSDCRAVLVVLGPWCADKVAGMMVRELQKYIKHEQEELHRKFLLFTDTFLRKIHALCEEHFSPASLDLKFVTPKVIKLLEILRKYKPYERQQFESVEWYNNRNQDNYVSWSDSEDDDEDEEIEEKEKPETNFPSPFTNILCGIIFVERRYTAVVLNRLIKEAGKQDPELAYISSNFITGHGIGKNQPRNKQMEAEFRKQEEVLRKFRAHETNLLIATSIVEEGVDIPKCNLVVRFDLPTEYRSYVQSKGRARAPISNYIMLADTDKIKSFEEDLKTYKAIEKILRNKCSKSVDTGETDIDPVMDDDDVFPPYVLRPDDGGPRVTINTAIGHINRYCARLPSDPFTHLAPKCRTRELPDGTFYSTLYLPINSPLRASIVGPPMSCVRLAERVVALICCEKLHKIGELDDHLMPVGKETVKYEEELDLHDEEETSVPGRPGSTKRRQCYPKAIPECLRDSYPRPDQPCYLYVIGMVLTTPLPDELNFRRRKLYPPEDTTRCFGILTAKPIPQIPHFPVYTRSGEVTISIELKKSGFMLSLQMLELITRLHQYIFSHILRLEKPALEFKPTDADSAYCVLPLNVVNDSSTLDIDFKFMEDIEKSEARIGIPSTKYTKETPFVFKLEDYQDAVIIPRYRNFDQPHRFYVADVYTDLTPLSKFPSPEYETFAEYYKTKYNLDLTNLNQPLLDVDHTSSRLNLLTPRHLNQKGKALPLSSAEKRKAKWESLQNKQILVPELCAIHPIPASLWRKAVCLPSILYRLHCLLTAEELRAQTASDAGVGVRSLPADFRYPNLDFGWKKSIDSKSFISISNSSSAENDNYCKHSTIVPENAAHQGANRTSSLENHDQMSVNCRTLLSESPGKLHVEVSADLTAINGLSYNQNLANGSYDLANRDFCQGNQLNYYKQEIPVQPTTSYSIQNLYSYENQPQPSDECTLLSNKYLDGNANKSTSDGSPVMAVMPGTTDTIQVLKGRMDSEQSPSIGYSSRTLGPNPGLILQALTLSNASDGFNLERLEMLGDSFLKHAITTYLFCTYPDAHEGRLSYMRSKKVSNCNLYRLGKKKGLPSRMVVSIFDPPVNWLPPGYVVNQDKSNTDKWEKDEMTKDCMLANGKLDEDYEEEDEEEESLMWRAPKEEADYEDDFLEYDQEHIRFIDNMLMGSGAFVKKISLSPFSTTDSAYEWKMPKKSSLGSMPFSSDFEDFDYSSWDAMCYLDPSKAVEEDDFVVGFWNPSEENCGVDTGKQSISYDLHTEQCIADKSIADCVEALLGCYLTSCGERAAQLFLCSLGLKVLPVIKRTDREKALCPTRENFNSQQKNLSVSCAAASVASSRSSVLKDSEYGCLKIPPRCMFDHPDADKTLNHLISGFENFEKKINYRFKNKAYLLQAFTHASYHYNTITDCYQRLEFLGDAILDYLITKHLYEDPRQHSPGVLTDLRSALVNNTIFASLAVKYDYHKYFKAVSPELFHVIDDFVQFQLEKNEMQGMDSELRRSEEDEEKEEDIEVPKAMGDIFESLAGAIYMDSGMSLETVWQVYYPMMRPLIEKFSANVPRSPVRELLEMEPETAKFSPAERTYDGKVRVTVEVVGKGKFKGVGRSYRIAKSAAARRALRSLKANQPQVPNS
Numbers stand for hits.

`COc1ccccc1C(C[N+](=O)[O-])c1c(N)n(C)c(=O)n(C)c1=O` (configuration not stated) gave Dicer inh inactive.
Cc1nc2c(cnn2-c2ccccc2)c(=O)n1/N=C/c1ccc(Cl)cc1 was read as Dicer inh 3.18.
Clc1ccc(-c2nc3ccccc3s2)cc1 was read as Dicer inh inactive.
For C=CCOC(=O)C(CC(=O)O)NC(=O)OCC1c2ccccc2-c2ccccc21 (configuration not stated) the results were Dicer inh inactive.
Screening CSc1nc(SC)c(C#N)c(-c2ccco2)n1 returned Dicer inh inactive.
O=C(O)CCC(Nc1ncnc2ccccc12)C(=O)O (configuration not stated) was read as Dicer inh inactive.
`O=C1CC(c2nc3ccccc3[nH]2)CN1c1ccccc1` (configuration not stated) gave Dicer inh inactive.
CC(C)(C)c1nc(Sc2ccc(C(F)(F)F)cn2)n[nH]1 was read as Dicer inh inactive.
CCOCCCNC(=O)CN1C(=O)c2ccccc2S1(=O)=O was read as Dicer inh inactive.
Screening Cc1cc(C)c(NS(=O)(=O)c2cc([N+](=O)[O-])ccc2C)c(C)c1 returned Dicer inh inactive.
O=C1CC(c2ccccc2Cl)Nc2ccc3ccccc3c21 (configuration not stated) was read as Dicer inh inactive.
`CCCC1=NN(c2ccccc2)C(=O)/C1=C/c1ccc(Cl)cc1` gave Dicer inh inactive.
Screening CSc1sc(C(=O)Nc2ccc(Cl)cc2)c2c1C=CCC2 returned Dicer inh inactive.
For O=C(c1ccc(F)cc1)C(C(=O)N1CCCCC1)n1cc(Cl)ccc1=O (configuration not stated) the results were Dicer inh inactive.
For CN1C(=O)C2(/C(=C(/O)c3ccc(F)cc3)C(=O)C(=O)N2CCCN2CCOCC2)c2ccccc21 (configuration not stated) the results were Dicer inh inactive.
Screening Cc1c(C#N)c(NC(=O)c2ccc(Cl)cc2)n(Cc2cc(C(F)(F)F)cc(C(F)(F)F)c2)c1C returned Dicer inh inactive.
NNC(=O)CSCc1c(Cl)cccc1Cl was read as Dicer inh inactive.
For Cc1ccc2nc(Nc3nc(C)cc(=O)[nH]3)nc(C)c2c1 the results were Dicer inh inactive.
`CS(=O)(=O)n1nccc1/C=C/c1cccs1` gave Dicer inh inactive.
Screening CC1(C)Cc2c(sc(NC(=O)CN3C(=O)C4CC=C(Cl)CC4C3=O)c2C#N)CO1 (configuration not stated) returned Dicer inh 4.8.
CCc1ccc(S(=O)(=O)Nc2cccc(S(N)(=O)=O)c2)cc1 was read as Dicer inh inactive.
For COc1ccc(-c2nc(C#N)c(NCc3ccco3)o2)cc1 the results were Dicer inh inactive.
Cc1cc(S(=O)(=O)Nc2cccc(F)c2)c(C)c(S(=O)(=O)c2ccccc2)c1 was read as Dicer inh inactive.
Screening O=C(c1cccc2c1-c1ccccc1C2)N1CCOCC1 returned Dicer inh inactive.
Screening COc1cc(C2SCCS2)cc(Br)c1Oc1ccc([N+](=O)[O-])cn1 returned Dicer inh inactive.
Screening O=C(CSCC(=O)c1ccc(Br)cc1)c1ccc(Br)cc1 returned Dicer inh inactive.
Screening CC(O)CN1CN=C(SCc2ccc(Cl)cc2)NC1 (configuration not stated) returned Dicer inh inactive.
CCOC(=O)c1nnn2c1nc(N1CCN(C)CC1)c1ccccc12 was read as Dicer inh inactive.
CCc1ccc2oc(-c3cc(N)ccc3Cl)nc2c1 was read as Dicer inh 4.5.
Screening Nc1nnc(SCc2ccccc2Cl)s1 returned Dicer inh 11.
For COC(=O)CCSc1nc2c(c(=O)[nH]1)C(C)(C1CCCCC1)Cc1ccccc1-2 (configuration not stated) the results were Dicer inh 3.7.
Screening Cc1ccc(C2c3c(oc4ccc(C)cc4c3=O)C(=O)N2c2nccs2)cc1 (configuration not stated) returned Dicer inh inactive.
For COc1ccc(/C(O)=C2\C(=O)C(=O)N(CCN3CCOCC3)C2c2ccc(F)cc2)cc1 (configuration not stated) the results were Dicer inh 3.24.
For O=C(O)CSCC(=O)NC1CCN(Cc2c(F)cccc2Cl)CC1 the results were Dicer inh inactive.
`CSCCC(C(=O)N1CCCCC1)N1C(=O)C2C3c4ccccc4C(c4ccccc43)C2C1=O` (configuration not stated) gave Dicer inh inactive.
For COc1ccc2[nH]c(C)c(CN3CCC(C)CC3)c(=O)c2c1 the results were Dicer inh 3.48.
O=C(NCc1ccc2c(c1)OCO2)NC1CCCCC1 was read as Dicer inh inactive.
For O=c1[nH]c2ccc(NCc3ccc4c(c3)OCO4)cc2[nH]1 the results were Dicer inh inactive.
For Cc1cccc(Cn2c(=O)oc3ccc(C)cc32)c1 the results were Dicer inh inactive.
For O=C(CSC1=NCCCCC1)c1ccccc1 the results were Dicer inh inactive.
O=C1NC(=S)S/C1=C/c1ccc(Sc2ccc(Cl)cc2)c([N+](=O)[O-])c1 was read as Dicer inh 5.2.
For COc1cc2c(cc1OC)N1C(=O)c3ccccc3C1(O)OC2=O (configuration not stated) the results were Dicer inh inactive.
For CC(C)(C)c1ccc(-c2ncc(-c3cccc([N+](=O)[O-])c3)s2)cc1 the results were Dicer inh inactive.
Screening COC(=O)c1ccc2nc(C)c(C)nc2c1 returned Dicer inh inactive.
Cc1ccc2[nH]c(C)c(CN(C)C)c(=O)c2c1 was read as Dicer inh inactive.
COc1ccc(OC)c(C2SCCN2S(=O)(=O)c2ccc(C)cc2)c1 (configuration not stated) was read as Dicer inh inactive.
Screening Cn1c(Oc2cccc(Cl)c2)nc2c1c(=O)n(Cc1ccc(Cl)cc1Cl)c(=O)n2C returned Dicer inh inactive.
Screening COc1ccc2c(c1)c(C(=O)CNc1nccs1)c(C)n2C returned Dicer inh inactive.
For CCOC(=O)C(NC(C)=O)(Nc1nc2ccccc2s1)C(F)(F)F (configuration not stated) the results were Dicer inh inactive.
For COC(=O)c1cc(NS(=O)(=O)c2ccc(F)cc2)cc(C(=O)OC)c1 the results were Dicer inh inactive.
Screening COc1ccc(O)c(-c2cc(C(F)(F)F)nc(-c3ccccc3)n2)c1 returned Dicer inh inactive.
`COc1ccccc1Oc1ccc(NC(=O)c2cc3cc(Br)ccc3o2)cn1` gave Dicer inh inactive.
CCOC(=O)c1cnc2cc(C3CC3)[nH]n2c1=O was read as Dicer inh inactive.
For O=C(NCc1c(Cl)cccc1Oc1ccccc1)Nc1ccc(OCc2ccccc2)cc1 the results were Dicer inh inactive.
S=c1[nH]nc(NCCc2ccc(Cl)cc2)s1 was read as Dicer inh 3.32.
`CCOc1ccc(S(=O)(=O)N2CCSC2c2cc(OC)ccc2OC)cc1` (configuration not stated) gave Dicer inh 4.8.
`Cc1sc(Nc2ccccc2)nc1-c1ccc(-c2ccccc2F)cc1` gave Dicer inh inactive.
